# Measured values published in PubChem BioAssay AID2071 (Sanford-Burnham Center for Chemical Genomics, 2009).
# The whole screen tested about 280,000 compounds, of which about 1,700 (0.61%) were called active. The sample holds actives, similar compounds and a random draw of the others, so the mix is not that of the screen. No stated cut-off is given here; in the data, active means inhibition mostly above about 24% (no sharp cut-off); inactive means mostly below about 32%.
# Assay: NALP1 inflammasome inhibitors in reconstituted yeast, colorimetric, S. cerevisiae, triplicate retest (AID 2071)
# Conditions: S. cerevisiae NALP1/ASC/caspase-1 growth, X-gal OD620, 72 h, stronger effect = higher value
smiles,measurement,setting,value
COc1ccc(S(=O)(=O)Nc2ccc3c(c2)OCO3)cc1Cl,inhibition,at 10 µM unless noted,27.9% (active)
COc1ccc(S(=O)(=O)Nc2ccc(S(=O)(=O)N3CCCCC3)cc2)cc1OC,inhibition,at 10 µM unless noted,22.8% (inactive)
CNS(=O)(=O)c1ccc(NC(=O)Nc2ccc3c(c2)OCO3)cc1,inhibition,at 10 µM unless noted,-4.3% (inactive)
Cc1cc(N=Nc2ccc3ccccc3c2)ccc1O,inhibition,at 10 µM unless noted,1.2% (inactive)
CC[C@]1(c2ccccc2OC)C(=O)N(C(=O)OC)N1C(=O)OC,inhibition,at 10 µM unless noted,34.1% (inactive)
CCOC(=O)C1(Cc2ccccc2C)CCCN(C(=O)CN2C(=O)CSC2=O)C1 (configuration not stated),inhibition,at 10 µM unless noted,20% (inactive)
O=C(NC(=S)N1CCCCC1c1cccnc1)c1ccccc1 (configuration not stated),inhibition,at 10 µM unless noted,-18% (inactive)
CCn1c(=N)n(CC(=O)c2cccc(OC)c2)c2ccccc21,inhibition,at 10 µM unless noted,31.5% (active)
COc1ccc2cc(C(=O)O)n(CC(=O)c3ccccc3)c2c1,inhibition,at 10 µM unless noted,14% (inactive)
CCCn1c(=N)n(CC(=O)c2ccc(Cl)c(Cl)c2)c2ccccc21,inhibition,at 10 µM unless noted,23.1% (inactive)
Cc1ccccc1NC(=O)C1CCN(C(=O)NC2CCCCC2)CC1,inhibition,at 10 µM unless noted,40.8% (active)
Cc1cccc(NC(=O)C2CCN(C(=O)NC3CCCCC3)CC2)c1,inhibition,at 10 µM unless noted,3.7% (inactive)
O=C(Nc1cccc2c1CCCC2)C1CCN(C(=O)NC2CCCCC2)CC1,inhibition,at 10 µM unless noted,-14.2% (inactive)
O=S(=O)(Oc1ccccc1C(=S)N1CCOCC1)c1ccc(Cl)cc1,inhibition,at 10 µM unless noted,1.2% (inactive)
Cc1ccc(OCc2cc(C(=O)N(C)CCn3ccnc3C)no2)cc1C,inhibition,at 10 µM unless noted,5.1% (inactive)
COc1cccc(C2SCC(=O)N2c2cccc(C)c2)c1OC (configuration not stated),inhibition,at 10 µM unless noted,9.2% (inactive)
Cc1cc(=O)cc(C)n1-c1ccc(Cl)c(Cl)c1,inhibition,at 10 µM unless noted,-5.9% (inactive)
O=C1CSC(=S)N1c1ccc(O)cc1,inhibition,at 10 µM,76.7% (active)
same,inhibition,"triplicate retest, at 20 µM",95.9%
CC(C)N1C(=S)SC(C)(C)C1n1oc(=O)n(-c2ccc(Cl)c(Cl)c2)c1=O (configuration not stated),inhibition,at 10 µM unless noted,0.9% (inactive)
COc1ccc(N2C(=O)CNC2=S)cc1,inhibition,at 10 µM unless noted,-21.9% (inactive)
COc1ccc(CCN=C2SCC(=O)N2C)cc1OC,inhibition,at 10 µM unless noted,2.2% (inactive)
O=C1CSC(=S)N1c1ccc(Cl)c(Cl)c1,inhibition,at 10 µM unless noted,44.2% (active)
CCOc1cccc(/C=N/N2C(=O)CSC2=S)c1O,inhibition,at 10 µM unless noted,-14.2% (inactive)
COc1cc(N2C(=O)CSC2=S)cc(OC)c1OC,inhibition,at 10 µM,52.7% (active)
same,inhibition,"triplicate retest, at 20 µM",57.6%
Cc1cccc(Nc2nc(-c3ccccc3)cs2)n1,inhibition,at 10 µM unless noted,19.1% (inactive)
CCOc1ccccc1NC(=S)N1CCN(c2cccc(C)c2C)CC1,inhibition,at 10 µM unless noted,4.9% (inactive)
CC(C)c1ccc2oc(=O)cc(CN3CCN(Cc4ccccc4)CC3)c2c1,inhibition,at 10 µM unless noted,8.7% (inactive)
Cc1cc(Cl)nc(NC(=O)Nc2cccc(Cl)c2)n1,inhibition,at 10 µM unless noted,22.5% (inactive)
O=c1c(-c2cccc(Cl)c2)c[nH]n1-c1ccccc1,inhibition,at 10 µM unless noted,17% (inactive)
CCCn1c(C(C)Nc2nc(-c3ccc(C)cc3)cs2)nc2cc(Cl)c(N3CCCCC3)cc21 (configuration not stated),inhibition,at 10 µM unless noted,14.5% (inactive)
O=C(CSCc1ccccc1)Nc1ccccc1,inhibition,at 10 µM unless noted,8.9% (inactive)
Cn1c(CC(=O)Nc2ccccc2)nnc1SCC(=O)c1ccccc1,inhibition,at 10 µM unless noted,9.9% (inactive)
Cn1c(CSCC(=O)Nc2ccccc2)nnc1SCc1ccccc1,inhibition,at 10 µM unless noted,38.6% (active)
CCOC(=O)Nc1ccc2c(c1)N(C(=O)CCCl)c1ccccc1[S@]2=O,inhibition,at 10 µM unless noted,8.9% (inactive)
O=C(CCCN1C(=O)/C(=C/c2cccs2)SC1=S)Nc1ccc(O)cc1,inhibition,at 10 µM unless noted,5% (inactive)
Cc1cccc(C)c1NC(=O)C(c1ccccc1)N1CC(=O)Nc2ccccc21 (configuration not stated),inhibition,at 10 µM unless noted,19.2% (inactive)
Cc1cccc(C)c1NC(=O)N1CC(C)OC(C)C1 (configuration not stated),inhibition,at 10 µM unless noted,5.2% (inactive)
Cc1cccc(C)c1NC(=O)C(Cl)C(=O)c1ccccc1 (configuration not stated),inhibition,at 10 µM,50.4% (active)
same,inhibition,"triplicate retest, at 20 µM",80.1%
CCc1ccc(NC(=O)COC(=O)c2cccs2)cc1,inhibition,at 10 µM unless noted,8.1% (inactive)
Cc1nc2cc(NCc3cccs3)ccc2n1C,inhibition,at 10 µM unless noted,1.9% (inactive)
Cc1nc2cc(NC(=O)NC3CC3)ccc2n1C,inhibition,at 10 µM unless noted,29.1% (active)
Cn1c(CCN2CCCCCC2)nc2cc(NC(=O)Nc3ccccc3)ccc21,inhibition,at 10 µM unless noted,19.6% (inactive)
CCCOC1CCCN(C(=O)c2cc(COc3cncc(Cl)c3)on2)C1 (configuration not stated),inhibition,at 10 µM unless noted,-85.7% (inactive)
Cc1ccc(C)c(N2CCN(C(=O)CCCCCn3c(=S)[nH]c4ccc(N5CCOCC5)cc4c3=O)CC2)c1,inhibition,at 10 µM unless noted,-12.8% (inactive)
CCOc1ccc(NC(=O)CCCCCN2C(=O)[C@@H]3Cc4ccccc4CN3C2=O)cc1,inhibition,at 10 µM unless noted,12.6% (inactive)
Cc1ccc(Cn2c(C)c3cnn(CC(=O)NCc4ccccn4)c(=O)c3c2C)cc1,inhibition,at 10 µM unless noted,-2.5% (inactive)
CNC(=O)/C(C#N)=C/c1c(F)cccc1Cl,inhibition,at 10 µM unless noted,46.8% (active)
Cc1[nH]c2ccccc2c1/C=C(/C#N)C(=O)NC(C)C,inhibition,at 10 µM unless noted,0.1% (inactive)
N#C/C(=C\c1ccccc1C(F)(F)F)C(=O)Nc1ccccc1F,inhibition,at 10 µM unless noted,40.5% (inactive)
O=C(Nc1cccc2cccnc12)c1cccc(N2C(=O)CCC2=O)c1,inhibition,at 10 µM unless noted,15.2% (inactive)
O=C(Nc1cccc2cccnc12)c1cccc(Cl)c1,inhibition,at 10 µM unless noted,0.8% (inactive)
N#Cc1ccc(C(=O)Nc2cccc3cccnc23)c(F)c1,inhibition,at 10 µM unless noted,40% (active)
O=Cc1c(Nc2ccccc2Cl)nc2ccccn2c1=O,inhibition,at 10 µM unless noted,13.8% (inactive)
Cc1ccc(CCn2c3c(c4ccccc42)CN(C)CC3)cn1,inhibition,at 10 µM unless noted,39.6% (active)
COc1cc(Br)c(-c2sc(Nc3ccccc3)n[n+]2-c2ccccc2)cc1OC,inhibition,at 10 µM unless noted,-1.9% (inactive)
Cc1ccccc1Nc1nc(-c2cccnc2)cs1,inhibition,at 10 µM unless noted,16.4% (inactive)
COc1nnc(-c2ccc(C)c(S(=O)(=O)N(C)C)c2)c2ccccc12,inhibition,at 10 µM unless noted,17.5% (inactive)
CCCc1nc2ccccc2c(C(=O)OCC(=O)c2ccc3c(c2)NC(=O)CO3)c1CC,inhibition,at 10 µM unless noted,-1.4% (inactive)
Cc1ccc(Nc2nnc(SCC(=O)c3cc4ccccc4o3)s2)cc1C,inhibition,at 10 µM unless noted,5% (inactive)
CCc1ccc(Nc2nnc(SCC(=O)c3ccc4c(c3)NC(=O)CO4)s2)cc1,inhibition,at 10 µM unless noted,39.5% (active)
COc1ccc(C(=O)/C=C/c2cccnc2)c(OC)c1,inhibition,at 10 µM unless noted,-90.5% (inactive)
COc1ccc(O)c(/C=N/N=C/c2cccc([N+](=O)[O-])c2)c1,inhibition,at 10 µM unless noted,14.9% (inactive)
Cc1ccc(O)c(CNc2nc3ccccc3[nH]2)c1,inhibition,at 10 µM unless noted,10.8% (inactive)
COCC1CCN(C(=O)C2CCC(=O)N(Cc3cccc(C(F)(F)F)c3)C2)CC1 (configuration not stated),inhibition,at 10 µM unless noted,2.8% (inactive)
